Test results from PubChem BioAssay AID1458 (National Center for Advancing Translational Sciences (NCATS), 2008).
The whole screen tested about 210,000 compounds, of which about 5,900 (2.8%) were called active. Another 5% or so got no clear call; they are omitted. Calls follow the shape of the dose curve; as a rule, active = well fitted activation curve with a large enough effect; inconclusive = small, poorly fitted or top-dose-only effect; inactive = no such curve, though single readings can be large or run the other way. Shown is part of a subset that was picked to be rich in actives. Entries that show only a call come without a potency.

Assay: qHTS Assay for Enhancers of SMN2 Splice Variant Expression; also: nearly all actives have a fitted effect of over 55% in size
Settings: HEK293 SMN2-luciferase splicing reporter, luminescence, 30-36 h; series mostly up to 46.1 µM
Summary of the method: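 HEK293 cells carry an SMN2 minigene-luciferase reporter in which exon 7 inclusion puts luciferase in frame. Cells were seeded at 2000 cells/well, attached for 10-12 hours, then exposed to compounds for 30-36 hours at 37C before ONE-Glo luminescence.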
Potency is read from the fitted curve at half-maximal effect.

| Compound | Potency |
| --- | --- |
| CCOC(=O)C(Cc1ccccc1)NC(=O)CCc1c(C)nc2c(c(C)nn2-c2ccc(C)c(C)c2)c1C (stereo unspecified) | inactive |
| CC(C)Cn1c(C2CC(=O)N(c3ccccc3Cl)C2)nc2ccccc21 (stereo unspecified) | inactive |
| Cc1ccc(N/C=C/C(=O)c2ccccc2)cc1C | 2.51 µM (active) |
| Cc1cc(-n2nc(C)cc2C)n2nc(C)c(-c3ccccc3)c2n1 | inactive |
| Cc1cc(C)c2oc(C(=O)Nc3c(C(=O)Nc4ccccc4)oc4ccccc34)cc(=O)c2c1 | inactive |
| COc1ccc(Nc2ncc(F)c(N3CCOCC3)n2)cc1 | 10 µM (active) |
| Cc1cc(C)c2oc(C(=O)Nc3ccc(S(=O)(=O)N4CCCCCC4)cc3)cc(=O)c2c1 | inactive |
| CC(C)N1CCC(NC(=O)Nc2ccccc2)CC1 | inactive |
| O=[N+]([O-])c1ccccc1NCc1ccccc1Cl | inactive |
| Cc1ccc(C(=O)Nc2ccc(OCc3cc(=O)n4c(C)csc4n3)cc2)cc1 | inactive |
| C=CCN(c1ccc(C(=O)Nc2cc(C)cc(C)c2)cc1)S(C)(=O)=O | inactive |
| COc1ccc(CNC(=O)c2cc3c(-c4ccccc4F)nn(C)c3s2)c(OC)c1 | inactive |
| O=c1c(-c2ccccc2)coc2c(CN3CCOCC3)c(O)ccc12 | inactive |
| COc1ccc(C(=O)Nc2ccc(F)cc2F)cc1 | 10 µM (active) |
| COc1ccc(C2CC(c3cccs3)=Nc3ccccc3S2)cc1OC (stereo unspecified) | inactive |
| Cc1nc(N2CCCCC2)sc1C=O | inactive |
| CCCS(=O)(=O)c1c(Nc2ccccc2C)sc(C(=O)c2ccccc2)c1N | inactive |
| Cn1c(C(=O)N2CCC(C(=O)N3CCN(c4ccccc4)CC3)CC2)cc2sccc21 | inactive |
| CC(C)CNC(=O)c1cc(-c2ccc(Br)cc2)on1 | 12.6 µM (active) |
| Cc1cccc(-c2nnc(SCC(=O)N3CCCc4ccccc43)o2)c1 | inactive |
| CCOc1ccc(S(=O)(=O)N(CC(=O)NCCSCc2ccc(C)cc2)c2ccccc2)cc1 | inactive |
| Cc1ccc(-n2c3nc(=O)[nH]c(=O)c-3cc3c(Cl)cccc32)cc1 | inactive |
| CCc1cccc(NC(=O)CSc2nccn2C)c1 | inactive |
| Cc1ccc2nc(/C(C#N)=C/c3ccc(-c4ccc(C(=O)OC(C)C)cc4)o3)[nH]c2c1 | 11.2 µM (active) |
| Cc1cc(C)nc(N/N=C/c2c(C)oc3ccccc23)n1 | inactive |
| Cc1cc2nc(SCCN3CCOCC3)[nH]c2cc1C | 14.1 µM (active) |

| Compound | Potency |
| --- | --- |
| O=C(Nc1ccc(Br)cc1)c1cc2nc(-c3ccccc3)cc(-c3ccccc3)n2n1 | inactive |
| CCCCCn1c(CCNC(=O)c2ccc(F)cc2)nc2ccccc21 | inactive |
| Cn1c(=NC(=O)c2cnccn2)sc2ccccc21 | 12.6 µM (active) |
| COC(=O)c1sc2ncccc2c1-n1c(C)ccc1C | inactive |
| O=[N+]([O-])c1cc(C(F)(F)F)ccc1NN=C1CCCC1 | inactive |
| O=C(Cc1ccccc1)NC(=S)Nc1ccc(N2CCCCC2)cc1 | inactive |
| Nc1nc2c(ncn2[C@@H]2O[C@H](COP(=O)(O)OP(=O)(O)OP(=O)(O)O)[C@@H](O)C2O)c(=O)[nH]1 (stereo partly specified) | inactive |
| Cc1ccsc1CN(C(=O)c1oc2ccc(Br)cc2c1C)C1CCS(=O)(=O)C1 (stereo unspecified) | inactive |
| CS(=O)(=O)c1ccc2nc(NC(=O)C3CCCCC3)sc2c1 | inactive |
| CCOc1ccc(NC(=O)c2c(NC(=O)Cc3ccccc3)sc3c2CCCCC3)cc1 | inactive |
| COc1cc(C)c(Cl)cc1S(=O)(=O)n1ccnc1 | inactive |
| CCOc1ccc(OCC)c(NC(=O)c2c(C)nn(-c3ccccc3)c2-n2cccc2)c1 | inactive |
| COc1ccc(-c2c3c(=O)n(C)c(=O)n(C)c3c3c(C)nc4ccccc4n23)cc1 | inactive |
| CC(=O)Nc1ccc(C(=O)Nc2nc(-c3cc(C)n(Cc4ccccc4)c3C)cs2)cc1 | inactive |
| O=C(NCCc1ccccc1)c1ccc2c(c1)N(Cc1ccccc1)C(=O)c1ccccc1S2(=O)=O | inactive |
| Cc1cc(C)cc(NS(=O)(=O)c2ccc3[nH]cc(C(=O)N4CCCCC4)c(=O)c3c2)c1 | inactive |
| COc1ccc(-c2cn3cccnc3n2)cc1 | 12.6 µM (active) |
| COC(=O)c1ccccc1NS(=O)(=O)c1ccc2c(c1)CCCN2C(C)=O | inactive |
| CCC(=O)N1N=C(c2ccc(OC)cc2)CC1c1cn(-c2ccccc2)nc1-c1cccs1 (stereo unspecified) | inactive |
| CC(=O)N1CCc2cc(Br)cc(S(=O)(=O)CCC(=O)NCCc3ccc(Cl)cc3)c21 | inactive |
| CCOC(=O)c1cc(NC(=O)c2ccc(F)cc2)c(=O)n2c1oc1ccccc12 | inactive |
| Cc1ccc(CN2COc3cc(C)c4c(oc(=O)c5ccccc54)c3C2)cc1 | inactive |
| O=c1c2ccccc2nc(N/N=C/c2ccccc2)n1O | inactive |
| Fc1ccc2nc(Nc3nc4c(s3)CCCC4)sc2c1 | 14.1 µM (active) |
| CCOc1nc(-c2ccc(OC)cc2)ccc1-c1noc(-c2cc(OC)c(OC)c(OC)c2)n1 | inactive |
